Laboratory results as given in article PMC6579518.

molecular target: Large ribosomal subunit protein eL14A (UniProt P36105); experiment: cross-link between two proteins; cross-linking mass spectrometry
Sequence (P36105 whole entry): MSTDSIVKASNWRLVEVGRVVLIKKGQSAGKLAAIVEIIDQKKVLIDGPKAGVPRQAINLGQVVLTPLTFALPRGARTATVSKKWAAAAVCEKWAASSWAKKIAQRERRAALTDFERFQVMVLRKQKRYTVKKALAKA

Chain of Large ribosomal subunit protein uL13A, P26784 (P26784 whole entry): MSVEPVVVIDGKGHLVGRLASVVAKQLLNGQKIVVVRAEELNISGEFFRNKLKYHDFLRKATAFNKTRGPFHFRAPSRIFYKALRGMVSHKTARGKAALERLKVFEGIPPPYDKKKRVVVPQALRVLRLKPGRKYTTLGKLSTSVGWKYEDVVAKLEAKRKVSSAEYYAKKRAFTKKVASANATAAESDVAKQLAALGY
Chain of Large ribosomal subunit protein uL13B, P26785 (P26785 whole entry): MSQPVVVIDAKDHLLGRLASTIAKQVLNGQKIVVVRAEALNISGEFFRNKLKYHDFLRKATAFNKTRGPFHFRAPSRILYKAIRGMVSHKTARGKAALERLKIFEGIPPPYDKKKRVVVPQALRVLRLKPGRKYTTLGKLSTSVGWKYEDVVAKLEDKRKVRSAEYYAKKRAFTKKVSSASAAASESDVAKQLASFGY
Chain of Large ribosomal subunit protein eL32, P38061 (P38061 whole entry): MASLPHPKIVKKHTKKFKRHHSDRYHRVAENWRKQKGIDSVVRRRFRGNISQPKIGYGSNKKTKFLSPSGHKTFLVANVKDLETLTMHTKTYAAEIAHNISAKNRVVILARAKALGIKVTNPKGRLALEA

Substance | listed as a hit
Large ribosomal subunit protein uL13A, P26784 | yes
Large ribosomal subunit protein uL30A, P05737 | yes
Large ribosomal subunit protein uL13B, P26785 | yes

molecular target: Ribosome biogenesis protein ALB1 (UniProt P47019); experiment: as above
Sequence (P47019 whole entry): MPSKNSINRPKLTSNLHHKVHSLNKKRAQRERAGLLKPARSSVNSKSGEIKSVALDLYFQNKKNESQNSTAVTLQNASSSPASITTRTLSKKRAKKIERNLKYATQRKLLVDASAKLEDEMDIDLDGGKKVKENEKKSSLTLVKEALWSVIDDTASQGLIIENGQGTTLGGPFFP

Substance | listed as a hit
Large ribosomal subunit protein eL32, P38061 | yes
Large ribosomal subunit protein uL24A, P05743 | yes
Large ribosomal subunit protein eL6B, P05739 | yes
